Measurements: PMC5700166

Assays:
Assay in all cases: protein-binding microarray (PBM); PBM: ~300 nM protein, 6 mM HEPES pH 7.8, 80 mM KCl, 0.5 mM EDTA, 0.5 mM EGTA, 6% glycerol, 35 ng/ul poly-dIdC, 1% milk, 1 h, room temperature; Ap Aiptasia and Nv Nematostella (sea anemones) / Co Capsaspora / Aq Amphimedon (sponge) / Dm Drosophila / Hu human; RHD is the Rel homology domain; high values mean tight binding
Settings in all cases: dsDNA, one strand shown
GST-Ap-NF-kB RHD = target: T1, GST-Ap-NF-kB RHD (Exaiptasia pallida (Aiptasia), UniProt A0A913YAJ5 2-422)
T1 sequence: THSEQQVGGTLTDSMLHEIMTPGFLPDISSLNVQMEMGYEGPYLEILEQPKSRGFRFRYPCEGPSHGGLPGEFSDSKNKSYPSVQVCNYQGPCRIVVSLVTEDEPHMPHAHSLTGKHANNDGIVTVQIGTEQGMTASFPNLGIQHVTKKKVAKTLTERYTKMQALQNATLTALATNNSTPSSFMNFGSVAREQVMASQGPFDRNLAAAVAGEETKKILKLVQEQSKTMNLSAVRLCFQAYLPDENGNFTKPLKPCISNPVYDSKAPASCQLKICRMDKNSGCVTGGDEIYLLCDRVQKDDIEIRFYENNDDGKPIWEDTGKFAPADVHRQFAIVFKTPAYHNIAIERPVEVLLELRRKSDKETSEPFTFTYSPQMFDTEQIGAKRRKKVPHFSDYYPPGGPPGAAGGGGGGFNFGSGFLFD

[1] = target: T2, GST-Nv-NF-kB (Cys allele) (Nematostella vectensis, UniProt E5G601 2-411)
T2 sequence: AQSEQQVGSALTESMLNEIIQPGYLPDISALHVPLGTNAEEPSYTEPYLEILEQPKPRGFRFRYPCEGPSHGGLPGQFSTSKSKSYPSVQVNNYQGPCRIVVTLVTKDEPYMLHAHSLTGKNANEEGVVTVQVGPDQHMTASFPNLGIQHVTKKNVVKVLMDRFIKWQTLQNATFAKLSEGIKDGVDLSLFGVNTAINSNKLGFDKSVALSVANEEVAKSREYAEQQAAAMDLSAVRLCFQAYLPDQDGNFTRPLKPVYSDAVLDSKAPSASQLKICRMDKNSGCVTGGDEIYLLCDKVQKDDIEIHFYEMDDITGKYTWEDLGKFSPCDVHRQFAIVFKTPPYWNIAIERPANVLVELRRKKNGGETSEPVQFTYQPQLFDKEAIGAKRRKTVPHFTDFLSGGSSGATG

GST-Co-NF-kB = target: T3, GST-Co-NF-kB (Capsaspora owczarzaki, UniProt F1ARL5 200-546)
T3 sequence: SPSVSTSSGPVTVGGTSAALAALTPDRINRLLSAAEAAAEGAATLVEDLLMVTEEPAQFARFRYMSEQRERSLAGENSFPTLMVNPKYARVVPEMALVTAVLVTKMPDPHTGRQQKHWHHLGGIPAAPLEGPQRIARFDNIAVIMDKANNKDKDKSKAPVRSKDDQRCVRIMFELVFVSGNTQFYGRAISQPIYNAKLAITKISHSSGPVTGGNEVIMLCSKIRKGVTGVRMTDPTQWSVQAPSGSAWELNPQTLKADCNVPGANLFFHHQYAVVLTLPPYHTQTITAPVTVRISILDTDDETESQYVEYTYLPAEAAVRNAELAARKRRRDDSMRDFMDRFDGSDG

GST-Dm-Relish = target: T4, GST-Dm-Relish (Drosophila melanogaster, UniProt Q94527 99-473)
T4 sequence: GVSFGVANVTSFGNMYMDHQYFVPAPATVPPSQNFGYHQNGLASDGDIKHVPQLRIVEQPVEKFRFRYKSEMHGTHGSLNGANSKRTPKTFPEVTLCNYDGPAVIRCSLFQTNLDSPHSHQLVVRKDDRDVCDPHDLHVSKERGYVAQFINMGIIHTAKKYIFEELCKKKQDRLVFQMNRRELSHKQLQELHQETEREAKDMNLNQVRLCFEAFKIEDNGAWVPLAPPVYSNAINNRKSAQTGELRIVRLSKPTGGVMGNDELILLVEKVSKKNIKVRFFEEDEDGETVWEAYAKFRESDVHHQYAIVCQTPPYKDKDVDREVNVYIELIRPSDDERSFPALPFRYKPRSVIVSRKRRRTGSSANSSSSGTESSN

GST-Aq-NF-kB = target: T5, GST-Aq-NF-kB (Amphimedon queenslandica, UniProt A9Y5G7 2-389)
T5 sequence: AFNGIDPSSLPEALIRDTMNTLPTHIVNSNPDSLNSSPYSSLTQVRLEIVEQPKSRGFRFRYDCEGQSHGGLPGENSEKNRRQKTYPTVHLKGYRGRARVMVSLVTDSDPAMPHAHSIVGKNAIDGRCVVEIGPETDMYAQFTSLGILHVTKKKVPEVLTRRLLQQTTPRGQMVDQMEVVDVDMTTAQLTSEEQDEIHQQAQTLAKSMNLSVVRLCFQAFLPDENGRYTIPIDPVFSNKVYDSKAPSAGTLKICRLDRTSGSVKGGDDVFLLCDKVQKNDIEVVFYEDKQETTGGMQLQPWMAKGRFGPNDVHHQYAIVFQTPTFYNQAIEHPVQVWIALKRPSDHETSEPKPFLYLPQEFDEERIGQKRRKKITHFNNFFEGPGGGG

In the case of “CCGATTAACATCAGGGAATACCATGATGTTAATCGGGTCTTGATTCGCTTGACGCTGCTG”, the binding signal (GST-Ap-NF-kB RHD) is reported as 3.14 z-score, the binding signal [1] is reported as 2.92 z-score and the binding signal (GST-Co-NF-kB) is reported as 2.08 z-score. For the same sequence, the binding signal (GST-Dm-Relish) was 6.8 z-score and the binding signal (GST-Aq-NF-kB) was 4.48 z-score.

For “CCGATTAACATCACTTTACCCCCTGATGTTAATCGGGTCTTGATTCGCTTGACGCTGCTG”, the binding signal (GST-Ap-NF-kB RHD) was 4.02 z-score, the binding signal [1] was 2.61 z-score and the binding signal (GST-Co-NF-kB) was 6.83 z-score. It also gave a binding signal (GST-Dm-Relish) of 2.27 z-score and a binding signal (GST-Aq-NF-kB) of 3.05 z-score.

For “CCGATTAACATCACGGAATACCCTGATGTTAATCGGGTCTTGATTCGCTTGACGCTGCTG”, the binding signal (GST-Ap-NF-kB RHD) was 3.79 z-score, the binding signal [1] was 4.14 z-score and the binding signal (GST-Co-NF-kB) was 1.67 z-score. The binding signal (GST-Dm-Relish) was 4.64 z-score and the binding signal (GST-Aq-NF-kB) was 4.52 z-score.

“CCGATTAACATCAATGGGAAAATTGATGTTAATCGGGTCTTGATTCGCTTGACGCTGCTG” showed a binding signal (GST-Ap-NF-kB RHD) of 1.56 z-score, a binding signal [1] of 4.28 z-score and a binding signal (GST-Co-NF-kB) of 3.46 z-score. The binding signal (GST-Dm-Relish) was 1.25 z-score and the binding signal (GST-Aq-NF-kB) was 3.05 z-score.

“CCGATTAACATCAAGGGAGTACCTGATGTTAATCGGGTCTTGATTCGCTTGACGCTGCTG” was tested, and the binding signal (GST-Ap-NF-kB RHD) was 4.45 z-score, the binding signal [1] was 2.9 z-score and the binding signal (GST-Co-NF-kB) was 1.52 z-score. The binding signal (GST-Dm-Relish) was 3.08 z-score and the binding signal (GST-Aq-NF-kB) was 2.71 z-score.

Work on “CCGATTAACATCAAATTTTCCCATGATGTTAATCGGGTCTTGATTCGCTTGACGCTGCTG” yielded a binding signal (GST-Ap-NF-kB RHD) of 3.65 z-score, a binding signal [1] of 5.18 z-score and a binding signal (GST-Co-NF-kB) of 5.19 z-score. For the same sequence, the binding signal (GST-Dm-Relish) was 1.94 z-score and the binding signal (GST-Aq-NF-kB) was 4.45 z-score.

“CCGATTAACATCAGGAAATCCCATGATGTTAATCGGGTCTTGATTCGCTTGACGCTGCTG” showed a binding signal (GST-Ap-NF-kB RHD) of 4.15 z-score, a binding signal [1] of 3.68 z-score and a binding signal (GST-Co-NF-kB) of 1.17 z-score. It also gave a binding signal (GST-Dm-Relish) of 8.1 z-score and a binding signal (GST-Aq-NF-kB) of 5.09 z-score.

Work on “CCGATTAACATCAGGAACACCCCTGATGTTAATCGGGTCTTGATTCGCTTGACGCTGCTG” yielded a binding signal (GST-Ap-NF-kB RHD) of 3.14 z-score, a binding signal [1] of 1.33 z-score and a binding signal (GST-Co-NF-kB) of 1.86 z-score. For the same sequence, the binding signal (GST-Dm-Relish) was 3.5 z-score and the binding signal (GST-Aq-NF-kB) was 4.23 z-score.

With “CCGATTAACATCAGGGGGATGGATGATGTTAATCGGGTCTTGATTCGCTTGACGCTGCTG” the binding signal (GST-Ap-NF-kB RHD) was 3.8 z-score, the binding signal [1] was 3.13 z-score and the binding signal (GST-Co-NF-kB) was 3.52 z-score. It also gave a binding signal (GST-Dm-Relish) of 2.24 z-score and a binding signal (GST-Aq-NF-kB) of 3.5 z-score.

With “CCGATTAACATCAGGATTGCCCCTGATGTTAATCGGGTCTTGATTCGCTTGACGCTGCTG” the binding signal (GST-Ap-NF-kB RHD) was 2.91 z-score, the binding signal [1] was 4.26 z-score and the binding signal (GST-Co-NF-kB) was 1.5 z-score. It also gave a binding signal (GST-Dm-Relish) of 2.51 z-score and a binding signal (GST-Aq-NF-kB) of 5.63 z-score.

In the case of “CCGATTAACATCAGGACTCTCCCTGATGTTAATCGGGTCTTGATTCGCTTGACGCTGCTG”, the binding signal (GST-Ap-NF-kB RHD) is reported as 3.59 z-score, the binding signal [1] is reported as 5.02 z-score and the binding signal (GST-Co-NF-kB) is reported as 1.1 z-score. For the same sequence, the binding signal (GST-Dm-Relish) was 2.07 z-score and the binding signal (GST-Aq-NF-kB) was 7.56 z-score.

With “CCGATTAACATCAGATCTTCCCCTGATGTTAATCGGGTCTTGATTCGCTTGACGCTGCTG” the binding signal (GST-Ap-NF-kB RHD) was 4.63 z-score, the binding signal [1] was 6.25 z-score and the binding signal (GST-Co-NF-kB) was 7.3 z-score. It also gave a binding signal (GST-Dm-Relish) of 4.83 z-score and a binding signal (GST-Aq-NF-kB) of 6.29 z-score.

In the case of “CCGATTAACATCACGGGAAGTCCTGATGTTAATCGGGTCTTGATTCGCTTGACGCTGCTG”, the binding signal (GST-Ap-NF-kB RHD) is reported as 2.98 z-score, the binding signal [1] is reported as 3.06 z-score and the binding signal (GST-Co-NF-kB) is reported as 1.33 z-score. For the same sequence, the binding signal (GST-Dm-Relish) was 7.73 z-score and the binding signal (GST-Aq-NF-kB) was 6 z-score.

Work on “CCGATTAACATCACTAATTTCCCTGATGTTAATCGGGTCTTGATTCGCTTGACGCTGCTG” yielded a binding signal (GST-Ap-NF-kB RHD) of 3.79 z-score, a binding signal [1] of 4.55 z-score and a binding signal (GST-Co-NF-kB) of 4.57 z-score. It also gave a binding signal (GST-Dm-Relish) of 2.5 z-score and a binding signal (GST-Aq-NF-kB) of 4.09 z-score.
